PubChem BioAssay
Entries with a potency or affinity are not part of this list. Inconclusive results are not listed. Calls of active or inactive are those of the source.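 Rule for the calls, unless noted: active = falling signal with fitted half-maximal potency no higher than twice the top valid tested dose; inconclusive = poor fit quality, or flat fit spanning -70% to -30%; inactive = potency over limit, rising signal, or flat fit inside 30%.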

Columns and labels:
[1] = fungal growth arrest, C. neoformans – Alamar Blue, cherry-picks, dose response (AID 686998)
[2] = C. neoformans lysis by adenylate kinase leakage – AK release luminescence, cherry-picks, dose response (AID 687000;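 active = fitted dose curve reaches 40% lysis signal rise at or below the highest valid concentration tested for that sample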;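 note: luminescent detection of adenylate kinase leaking from lysed yeast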)
[3] = viability loss in HepG2 hepatoma cells – cell-based, cherry-picks, set 2, cytotoxicity control, dose response (AID 687002;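 active = a dose-response fit showing signal loss, with half-maximal concentration no higher than twice the top tested dose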)
[4] = viability loss in HeLa cells – cell-based, ATP luminescence, cherry-pick samples, cytotoxicity control, dose response (AID 687004;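 active = a fitted half-maximal concentration no higher than twice the top valid tested dose, with signal falling as cells die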)

Measured: outcome

COc1cccc(C2CC(c3cccs3)=NN2C(=O)c2ccco2)c1O (stereo not given)
inactive: all assays above

CC(C)c1ccc(S(=O)(=O)N2CCN(CC(=O)Nc3ccc4c(c3)OCO4)CC2)cc1
inactive: all assays above

CC(C)NC(=O)Nc1cccc2c1O[C@H](CN(C)C)[C@H](C)CN([C@H](C)CO)C2=O
inactive: all assays above

CCCC(=O)N1CCCC1(C)C(=O)Nc1cc(C)ccc1C (stereo not given)
inactive: all assays above

C[C@@H]1CN([C@H](C)CO)C(=O)c2cc(NS(=O)(=O)c3cn(C)cn3)ccc2O[C@H]1CN(C)C(=O)Nc1cccc2ccccc12
inactive: all assays above

CCCNC(=O)N(C)C[C@H]1Oc2ncc(C#CC3CCCCC3)cc2C(=O)N([C@@H](C)CO)C[C@@H]1C
inactive: all assays above

CO[C@H]1CN(C)C(=O)c2cc(NC(=O)C3CCOCC3)ccc2OC[C@@H](C)NC[C@H]1C
inactive: all assays above

CCCNC(=O)C[C@@H]1CC[C@H]2[C@@H](COC[C@H](O)CN2Cc2ccccc2F)O1
inactive: all assays above

CC(=O)NC[C@@H]1[C@@H](c2ccc(C3=CCCC3)cc2)[C@@H](CO)N1C(=O)NC(C)C
inactive: all assays above

CNC(=O)C[C@@H]1CC[C@@H]2[C@H](COc3ccc(NC(=O)c4cc(C)on4)cc3C(=O)N2C)O1
inactive: all assays above

CO[C@H]1CN(C)C(=O)c2cc(NC(=O)Nc3cccc(F)c3)ccc2OC[C@H](C)N(C)C[C@H]1C
inactive: all assays above

O=C(C[C@H]1C[C@H]2c3cc(NC(=O)C4CCC4)ccc3O[C@H]2[C@@H](CO)O1)NCc1cccc(F)c1
inactive: all assays above

O=C(CN(c1ccc(F)cc1)S(=O)(=O)c1ccccc1)NC1CCCCCC1
inactive: all assays above

O=C(C[C@H]1CC[C@H]2[C@@H](COC[C@@H](O)CN2S(=O)(=O)c2ccc(Oc3ccccc3)cc2)O1)NC1CCC1
inactive: all assays above

C[C@@H]1CCCCO[C@@H](CN(C)S(=O)(=O)c2ccccc2)[C@H](C)CN([C@@H](C)CO)C(=O)c2cc(NC(=O)Nc3ccc(F)cc3)ccc2O1
inactive: all assays above

C[C@@H]1CN([C@H](C)CO)C(=O)c2cc(N(C)C)ccc2O[C@@H]1CN(C)C(=O)Nc1ccc(C(F)(F)F)cc1
inactive: all assays above

C[C@@H]1CN([C@@H](C)CO)C(=O)c2cc(NS(=O)(=O)c3ccc(F)cc3)ccc2O[C@@H](C)CCCCO[C@@H]1CN(C)Cc1ccc2c(c1)OCO2
inactive: all assays above

C[C@H]1CN([C@@H](C)CO)C(=O)Cc2cc(NS(=O)(=O)c3ccc(F)cc3)ccc2O[C@H]1CN(C)S(=O)(=O)c1ccc(F)cc1
inactive: all assays above

C[C@H](CO)N1C[C@H](C)[C@@H](CN(C)C(=O)c2cccc(F)c2)Oc2cc(-c3cncnc3)ccc2S1(=O)=O
inactive: all assays above

C[C@H]1CCCCO[C@@H](CN(C)C(=O)c2ccccc2)[C@@H](C)CN([C@@H](C)CO)C(=O)c2cc(NC(=O)c3ccncc3)ccc2O1
inactive: all assays above

Cc1ccc(NC(=O)C2(C)CCN2C(=O)C2CCCCC2)cc1C (stereo not given)
inactive: all assays above

O=C1CCC(C(=O)Nc2ccccc2)N1 (stereo not given)
inactive: all assays above

CC(NC(=O)COc1ccc([N+](=O)[O-])cc1)c1ccccc1 (stereo not given)
inactive: all assays above

O=C(c1cccnc1)N1CCC(Oc2ccc(C(=O)N3CCCC(O)C3)cc2)CC1 (stereo not given)
inactive: all assays above

C[C@@H]1CN([C@@H](C)CO)C(=O)c2cc(NS(=O)(=O)c3ccccc3)ccc2O[C@H]1CN(C)C(=O)NC1CCCCC1
inactive: all assays above

COc1cccc(-c2cn(CC[C@@H]3CC[C@H](NC(C)=O)[C@@H](CO)O3)nn2)c1
inactive: all assays above

O=C(C[C@@H]1C[C@@H]2c3cc(NC(=O)Nc4ccc(F)cc4)ccc3O[C@@H]2[C@@H](CO)O1)NCC1CC1
inactive: all assays above

C[C@H]1CN([C@@H](C)CO)C(=O)c2cc(C#Cc3ccccn3)cnc2O[C@H]1CN(C)Cc1ccncc1
inactive: all assays above

Cc1ccccc1S(=O)(=O)N[C@H]1CC[C@H](CCNS(=O)(=O)c2cccc(F)c2)O[C@H]1CO
inactive: all assays above

CC(C)NC(=O)Nc1ccc2c(c1)C(=O)N([C@H](C)CO)C[C@@H](C)[C@H](CN(C)C(=O)Nc1ccccc1)OCCCC[C@@H](C)O2
inactive: all assays above

O=C(N[C@H]1CC[C@@H](CCn2cc(-c3ccccc3)nn2)O[C@@H]1CO)c1cnccn1
inactive: all assays above

CC(C)NC(=O)Nc1ccc2c(c1)CC(=O)N([C@H](C)CO)C[C@@H](C)[C@H](CN(C)Cc1ccc3c(c1)OCO3)O2
inactive: all assays above

CCC(C)(C(=O)Nc1ccccc1C)N(C(=O)CNC(C)=O)c1ccc(C)cc1 (stereo not given)
inactive: all assays above

C[C@@H]1CCCCO[C@@H](CN(C)Cc2ccncc2)[C@@H](C)CN([C@@H](C)CO)C(=O)c2cc(NC(=O)c3ccncc3)ccc2O1
inactive: all assays above

NC(=O)CN(c1ccccc1)S(=O)(=O)c1ccc(F)cc1
inactive: all assays above

C[C@@H]1CN([C@@H](C)CO)C(=O)CCCn2cc(nn2)CO[C@@H]1CN(C)Cc1ccc2c(c1)OCO2
inactive: all assays above

CC(C)NC(=O)Nc1ccc2c(c1)C(=O)N([C@@H](C)CO)C[C@H](C)[C@@H](CN(C)C(=O)CCC(F)(F)F)OCCCC[C@H](C)O2
inactive: all assays above

CCCNC(=O)C[C@H]1C[C@H]2c3cc(NC(=O)Nc4ccc(OC)cc4)ccc3O[C@H]2[C@@H](CO)O1
inactive: all assays above

Cc1ccc(S(=O)(=O)N(C)C[C@@H]2Oc3ncc(Br)cc3C(=O)N([C@@H](C)CO)C[C@H]2C)cc1
inactive: all assays above

CO[C@@H](CN(C)Cc1ccc2c(c1)OCO2)[C@@H](C)CN(C(=O)c1ccccc1)[C@H](C)CO
inactive: all assays above

Cc1noc(C)c1NC(=O)N(C)C[C@@H]1Oc2ccc(NC(=O)C3CC3)cc2CC(=O)N([C@H](C)CO)C[C@@H]1C
inactive: all assays above

O=C(NC1CCCCC1)N[C@H]1C=C[C@@H](CC(=O)N2CCOCC2)O[C@H]1CO
inactive: all assays above

COc1ccccc1-c1ccc2c(c1)O[C@@H](CN(C)C(=O)c1cccnc1)[C@H](C)CN([C@@H](C)CO)S2(=O)=O
inactive: all assays above

CC(=O)c1cccc(NC(=S)NC2CCCCC2)c1
inactive: all assays above

CCC(=O)N1[C@H](CO)[C@H](c2ccccc2)[C@H]1CN(CC)C(=O)c1cccc(F)c1
inactive: all assays above

C[C@H](O)C#Cc1ccc2c(c1)O[C@H](CN(C)C(=O)C1CCCCC1)[C@H](C)CN([C@@H](C)CO)S2(=O)=O
inactive: all assays above

Cc1noc(C)c1S(=O)(=O)Nc1ccc2c(c1)C(=O)N([C@H](C)CO)C[C@H](C)[C@H](CN(C)Cc1ccncc1)O2
inactive: all assays above

COc1ccc(NC(=O)Nc2ccc3c(c2)C(=O)N([C@H](C)CO)C[C@@H](C)[C@@H](CN(C)C(=O)CCC(F)(F)F)OCCCC[C@H](C)O3)cc1
inactive: all assays above

C[C@H](CO)N1C[C@H](C)[C@@H](CN(C)S(C)(=O)=O)Oc2cc(C#Cc3ccccc3)ccc2S1(=O)=O
inactive: all assays above

CCNC(=O)COc1cccc(C(=O)NCc2ccccc2)c1
inactive: all assays above

O=C(c1cccc(F)c1)N1C[C@@H]2[C@H](c3ccccc31)[C@H](CO)N2Cc1cocn1
inactive: all assays above

CC(C)(C)SCCNC(=O)CN(c1ccc(F)cc1)S(=O)(=O)c1ccccc1
inactive: all assays above

O=C(NC[C@@H]1[C@H](c2ccccc2)[C@@H](CO)N1C(=O)Cc1cccnc1)C1CCC1
inactive: all assays above

COc1ccc(N2CCN(C(=O)CSc3ncnc4c3cnn4-c3ccc(OC)cc3)CC2)cc1
inactive: all assays above

CC(C)CC#Cc1cnc2c(c1)C(=O)N([C@H](C)CO)C[C@@H](C)[C@@H](CN(C)C(=O)c1ccc3c(c1)OCO3)O2
inactive: all assays above
